# Most compounds without a hit are left out; they make up all but 8.7% or so of the library.
# Sfp PPTase inh – inhibitors of Bacillus subtilis Sfp phosphopantetheinyl transferase; Potency, µM, for inactives: largest response in the series, negative = inhibition, hits mostly inhibitors; hit rate 3.5% among 310,000; Biochemical Sfp PPTase activity, qHTS;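 further: the enzyme is Sfp with the accession as filed and its product quenches rhodamine fluorescence; 0% = enzyme reaction without inhibitor and -100% = no enzyme wells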
#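 After 15 min at room temperature with compound, 15 nM Sfp received 5 uM rhodamine-CoA plus 12.5 uM BHQ-2-ybbR (50 mM Hepes pH 7.6, 10 mM MgCl2). Rate came from the fluorescence difference over 30 min, ex 525/em 598 nm.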
# BAZ2B inh – BAZ2B (human) inhibition; Q9UIF8; AlphaScreen BAZ2B-H3K14Ac peptide displacement; AID 504333; Potency, µM (series often up to 114 µM), for the others: at the highest dose activity change, negative = inhibition, actives largely listed as inhibitors; hit rate 4.4% among 360,000; further: on the % scale 0 is the no-effect control and ±100 the full control effect; nearly all actives have a fitted effect of over 60% in size
#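 AlphaScreen luminescence quantifies BAZ2B engagement of H3K14Ac peptide; the protein and biotinylated peptide are both at 50 nM final, buffer PBS pH 7.4 with 0.01% Tween-20, all steps at room temperature.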
# HP1b binding inh – inhibitors of HP1-beta chromodomain binding to methylated histone tails; Potency, µM (titrated, usually from 114 µM), for the others: at the top dose activity change, negative = inhibition, actives largely listed as inhibitors; P83916; hit rate 0.56% among 390,000; AID 540317; AlphaScreen HP1-beta / biotin-H3K9me3 peptide binding; further: nearly all actives have a fitted effect of over 70% in size
#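 HP1-beta protein (50 nM final) preincubated 30 min at room temperature with biotinylated H3(1-18)K9me3 peptide (50 nM) in PBS pH 7.4, 0.01% Tween-20, then compound added for 30 min. AlphaScreen streptavidin donor/nickel chelate acceptor beads (10 ug/mL final), 30 min dark, luminescence read.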
# 12-LOX inh – inhibitors of human 12S-lipoxygenase ALOX12; P18054; purified 12hLO, xylenol orange hydroperoxide absorbance; Potency, µM (series often up to 108 µM), inactives show at the top dose activity change, negative = inhibition, actives largely listed as inhibitors; hit rate 1.1% among 580,000; AID 1671190; further: on the % scale 0 is the no-effect control and ±100 the full control effect
#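 Purified human 12hLO (150 nM final) in 25 mM Hepes, 0.01% Triton X-100, pH 7.0 was preincubated 15 min at room temperature with compound. Then 40 uM arachidonic acid was added, 30 min. Hydroperoxide was read by Fe-XO absorbance ratio 573/405 nm.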
# JMJD2A Tudor inh – inhibitors of human JMJD2A Tudor domain | O75164 | AlphaScreen JMJD2A-Tudor / H3K4me3 peptide binding | Potency, µM (top dose mostly 114 µM), for inactives: at the highest dose activity change, negative = inhibition, actives largely listed as inhibitors | hit rate 4.4% among 390,000 | AID 504339; further: on the % scale 0 is the no-effect control and ±100 the full control effect; nearly all actives have a fitted effect of over 50% in size
# G9a inh – blocks human histone lysine methyltransferase G9a | Q96KQ7 | G9a H3K9 monomethylation, AlphaScreen, 2 h | Potency, µM (titrated, usually from 102 µM), inactives show top-dose activity, negative = inhibition, usual class: inhibitors | hit rate 8.8% among 350,000 | AID 504332; further: on the % scale 0 is the no-effect control and ±100 the full control effect; nearly all actives have a fitted effect of over 75% in size
#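 Signal arises when biotinylated H3K9 peptide, once monomethylated, bridges streptavidin donor and antibody-captured acceptor beads. Enzyme at 20 nM was preincubated 15 min with test compounds; peptide 500 nM and SAM 20 uM then reacted for 2 h.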
# An asterisk follows results filed as active; i = inactive; ? = inconclusive; · = no result given; ! = a repeat was not active; [ ] = dose if it differs, or a comment. The call rests on the fitted dose curve; in most records, active means well fitted curve in the direction sought with a large enough effect; inconclusive means small, poorly fitted or top-dose-only effect, or another doubt; inactive means no such curve, though single readings can be large; an effect the other way counts as inactive or inconclusive. Potency means the concentration at half of the fitted maximal effect.
SMILES,Sfp PPTase inh,BAZ2B inh,HP1b binding inh,12-LOX inh,JMJD2A Tudor inh,G9a inh
COCc1noc([C@@H]2CN(C(=O)c3cccc(Cl)c3)C[C@H]2CO)n1,·,·,·,52.8%,·,·
Cc1nn(C)c(C)c1CN(C)C(=O)Cn1nc(C(F)(F)F)c(Cl)c1C,·,·,·,15.4%,·,·
CN(C(=O)c1ccnc(-c2nnc3ccc(N4CCOCC4)nn23)c1)c1ccccc1,·,·,·,31.6µM*,·,·
COc1cccc(-n2c(=S)sc3c(=O)n(-c4ccccc4OC)c(=S)[nH]c32)c1,20.1%,?,-6.1%,-5.5%,?,?
Cc1nn(Cc2ccccc2)c(C)c1/C=N/NC(=O)CNc1cccc(C(F)(F)F)c1,-0.6%,-37.3%,16.5%,3.6%,-31.7%,9.1%[59 µM]
O=C(O)c1ccc(CSc2nc3ccc(NC(=O)c4ccccc4C(=O)O)cc3s2)cc1,-8.8%,?,72.8%,-6.8%,-33.0%,44.7µM*
CCc1ccc2c(c1)NC(c1ccc(C)cc1)=NC(c1cccs1)=N2,·,25.1µM*,?,6.8%,44.7µM*,12.6µM*
Cc1cc(C)cc(NC(=O)C2C3C=CC(O3)C2C(=O)O)c1 (stereo not drawn),9.1%,-13.2%,36.2%,-20.1%,-13.7%,?
O=C(NCC12CCC=C1N(Cc1ccccc1)C(=O)CC2)c1cccnc1 (stereo not drawn),·,·,·,40.3%,·,·
Cc1ccc(NS(=O)(=O)c2ccc3[nH]c(=O)oc3c2)c(C)c1,9.4%,-16.7%,3.8%,50.1µM*!,?,6.5%
Cc1ccc(OCC(=O)N/N=C/c2cccc3cccnc23)cc1,-9.3%,31.6µM*,16.3%,i,56.2µM*,·
O=C(NNc1ccc([N+](=O)[O-])cc1[N+](=O)[O-])c1ccco1,-14.8%,39.8µM*,?,·,?,39.8µM*
COc1ccc(-c2n[nH]c(=S)n2/N=C/c2cccn2C)cc1,-3.3%,-35.3%,?,?,6.31µM*,1.12µM*
CN1/C(=C/C(=O)CSC(=S)N2CCCC2)C(C)(C)c2ccccc21,·,·,·,-71.6%,·,·
CCCCn1c(N2CCN(Cc3ccccc3F)CC2)nc2c1c(=O)[nH]c(=O)n2C,·,·,·,1.6%,·,·
CC(=O)NC1(C)CCN(Cc2ccccc2-c2ccc3c(ccn3C)c2)C1 (stereo not drawn),·,·,·,28.2µM*,·,·
COc1ccccc1CC(=O)N1CCC2(CC1)N=C(c1ccc(C)cc1)NO2,·,·,·,3.0%,·,·
CC(O)CNCCNCc1cccs1 (stereo not drawn),-5.9%,-28.9%,16.8%,-7.8%,?,5.62µM*
Cc1cccc(NC(=O)CSc2nc(=O)n3ccccc3n2)c1C,·,9.1%,4.5%,18.4%,-11.3%,9.4%
CN1C[C@@H](NC(=O)NCc2ccccc2)C[C@H]1c1nc(-c2cncnc2)no1,·,·,·,91.5%[176 µM],·,·
COc1ccc(CC(=O)Nc2ccc(S(=O)(=O)NCC3CCCO3)cc2)cc1 (stereo not drawn),?,7.5%,-6.7%,?,-13.1%,10µM*
CN(CC(=O)Nc1cccc(F)c1)CC(=O)N(C)C1(C#N)CCCCC1,·,·,·,-26.1%,·,·
CCc1ccc(NC(=O)Cn2ccn(Cc3ccccc3OC)c(=O)c2=O)cc1,·,-9.9%,8.8%,?,-22.0%,-1.0%[59 µM]
Nc1ccccc1NC1CCCCC1,-19.0%,31.6µM*,?,?,56.2µM*,50.1µM*
COCCn1nnnc1C(c1ccc2ncccc2c1)N1CCc2ccccc21 (stereo not drawn),12.0%,-35.8%,10.8%,0.4%,-23.0%,50.1µM*
O=C(Nc1ccc(N2CCOCC2)cc1)Nc1ccc2nc(-c3ccco3)c(-c3ccco3)nc2c1,10µM*,4.8%,-16.6%,?,?,1.78µM*
CCOC(=O)c1c(C)[nH]c(C(=O)Cn2nnc(-c3ccc(C)cc3)n2)c1C,·,·,·,16.9%,·,·
C[C@@H](NC(=O)c1coc(=O)c(Br)c1)c1ccccc1,10.9%,1.5%,14.8%,-7.4%,-9.0%,-13.0%[59 µM]
NC(=O)CC(NC(=O)c1ccc(Br)cc1)c1ccc(N2CCN(c3ccccc3)CC2)c([N+](=O)[O-])c1 (stereo not drawn),-12.2%,?,21.7%,-11.9%,-28.7%,-18.4%
CCN(CCCNC(=O)CC(C(=O)N1CCc2ccccc21)n1ccnc1)c1cccc(C)c1 (stereo not drawn),6.4%,37.3%,-34.4%,0.0%,50.1µM*,?

# Screening data from PubChem BioAssay.
